Compound activity from PubChem.
KCNQ2 enhance: KCNQ2 (rat) channel potentiation; CHO-K1 KCNQ2, FluxOR thallium flux fluorescence; stronger effect = higher value; B-score at 10 µM; AID 2239; hit rate 0.54% among 310,000;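 active = fluorescence ratio B-score at least 3 SD of library B-scores, with initial fluorescence B-score within 3 of them, cut at about 5.3 in these data; same plate scores as AID 2156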;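 also: B-score of peak minus minimum over baseline fluorescence ratio after K+ and Tl+ stimulus; positive B-score means potentiation of KCNQ2 with more thallium influx and brighter signal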
Target sequence (O88943 whole entry, looked up): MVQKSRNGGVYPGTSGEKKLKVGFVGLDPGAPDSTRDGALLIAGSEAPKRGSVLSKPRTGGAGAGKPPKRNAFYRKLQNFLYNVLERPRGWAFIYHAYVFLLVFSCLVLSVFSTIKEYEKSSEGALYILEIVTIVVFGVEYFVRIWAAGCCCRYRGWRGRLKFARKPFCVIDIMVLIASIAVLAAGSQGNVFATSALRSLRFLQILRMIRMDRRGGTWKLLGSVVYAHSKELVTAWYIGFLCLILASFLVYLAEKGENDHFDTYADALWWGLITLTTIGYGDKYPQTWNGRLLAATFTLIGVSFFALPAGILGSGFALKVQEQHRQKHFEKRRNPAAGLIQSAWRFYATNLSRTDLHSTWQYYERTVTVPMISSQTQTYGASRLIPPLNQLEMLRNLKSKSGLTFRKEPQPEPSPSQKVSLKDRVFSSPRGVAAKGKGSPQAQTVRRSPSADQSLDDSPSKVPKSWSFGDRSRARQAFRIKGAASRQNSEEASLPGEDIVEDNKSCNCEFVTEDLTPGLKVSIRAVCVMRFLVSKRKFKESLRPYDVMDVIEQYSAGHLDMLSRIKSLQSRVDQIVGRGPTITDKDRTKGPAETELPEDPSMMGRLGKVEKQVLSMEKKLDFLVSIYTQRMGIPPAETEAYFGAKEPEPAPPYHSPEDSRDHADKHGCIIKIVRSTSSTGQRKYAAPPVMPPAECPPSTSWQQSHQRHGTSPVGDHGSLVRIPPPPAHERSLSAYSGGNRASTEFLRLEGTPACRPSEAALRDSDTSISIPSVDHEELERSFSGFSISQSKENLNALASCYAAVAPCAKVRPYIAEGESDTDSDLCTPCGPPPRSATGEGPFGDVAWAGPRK
KCNQ2 block: inhibitors of rat KCNQ2 potassium channel. CHO-K1 KCNQ2, FluxOR thallium flux, 20 min; stronger effect = lower value. B-score at 10 µM. hit rate 1.1% among 310,000;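 active = fluorescence ratio B-score at most minus 3 library SDs, with starting brightness B-score within 2 library SDs, cut at about -5.5 in these data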
KCNQ2 block conf: rat KCNQ2 channel inhibition, confirmatory screen; shares compounds with KCNQ2 block; KCNQ2-expressing cells, thallium flux; stronger effect = lower value; activity change, negative = inhibition, % at 10 µM; hit rate 57% among 1,000; AID 493025
KCNQ1 spec: KCNQ2 inhibitor that also affects human KCNQ1 channel | AID 493026 | hit rate 15% among 1,000 | shares compounds with KCNQ2 block | activity change, negative = inhibition, % at 10 µM | KCNQ1-expressing cells, FluxOR thallium flux fluorescence; stronger effect = lower value;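 active = activity change at least 3 SD of negative controls below their mean in both duplicate wells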;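 also: CHO cells stably transfected with KCNQ1 and depolarized by potassium stimulus; peak minus minimum fluorescence over baseline after thallium addition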
CHO parental ctr: KCNQ2 inhibitor counter-screen hit in parental CHO cells | shares compounds with KCNQ2 block | thallium flux counter-screen; stronger effect = lower value | activity change, % at 10 µM | hit rate 14% among 1,000 | AID 493029
KCNQ2 patch conf: confirmation of rat KCNQ2 potassium channel inhibitors; shares compounds with KCNQ2 block; KCNQ2-expressing cells, automated patch clamp current; calls only at 10 µM; hit rate 49% among 550
Hits are given with their value. Shown are actives, neighbours in structure and some others; about 1.6% of the full set was active somewhere. Unless noted, no rule for the calls is given here.

How did Cc1ccc(-c2cc(-c3ccccc3)nc(Cl)n2)cc1 do in these assays?
KCNQ2 enhance: inactive; KCNQ2 block: -8.3; KCNQ2 block conf: inactive; KCNQ1 spec: inactive; CHO parental ctr: inactive

What do the screens show for `CCc1nc2sc3c(c2c(=S)[nH]1)CC(C)(C)OC3`?
KCNQ2 enhance: inactive; KCNQ2 block: inactive

How did O=C(c1ccco1)N1CCN(C(=O)c2ccc(-c3cccc(C(F)(F)F)c3)o2)CC1 do in these assays?
KCNQ2 enhance: inactive; KCNQ2 block: inactive

What do the screens show for `COc1ccccc1/C=C/C(=O)OCC(=O)Nc1ccccc1Sc1ccccc1`?
KCNQ2 enhance: inactive; KCNQ2 block: -6.8; KCNQ2 block conf: -30%; KCNQ1 spec: inactive; CHO parental ctr: inactive; KCNQ2 patch conf: inactive

Results for COc1ccc(C)cc1S(=O)(=O)Nc1ccc2c(c1)OCO2 ?
KCNQ2 block: inactive

How did CCOc1ccc(C(=O)Nc2ccccc2N2CCN(C(=O)c3ccccc3)CC2)cc1[N+](=O)[O-] do in these assays?
KCNQ2 enhance: inactive; KCNQ2 block: inactive

How did CCOC(=O)N1CCC(N(CCOC)C(=O)Nc2ccc(Cl)c(Cl)c2)CC1 do in these assays?
KCNQ2 enhance: inactive; KCNQ2 block: -9.41; KCNQ2 block conf: -25.0%; KCNQ1 spec: inactive; CHO parental ctr: inactive

Results for Cc1ccc(CCS(=O)(=O)c2ccc(C(C)(C)C)cc2)cn1 ?
KCNQ2 enhance: inactive; KCNQ2 block: inactive

What do the screens show for `OCC1(CCc2ccccc2)CCCN(CCCC(F)(F)F)C1` (stereo not given)?
KCNQ2 block: inactive

Results for CCCOc1ccc(-c2c(C(=O)N/N=C(\C)c3cccs3)nnn2-c2nonc2N)cc1 ?
KCNQ2 block: inactive

Results for CCCCNC(=O)COc1ccccc1C(=O)c1cc(C#N)c(=O)n(CCOC)c1 ?
KCNQ2 block: inactive

How did O=S(=O)(c1ccccc1)N(CC(O)Cn1c2ccccc2c2ccccc21)c1ccccc1 (stereo not given) do in these assays?
KCNQ2 enhance: inactive; KCNQ2 block: -9.6; KCNQ2 block conf: inactive; KCNQ1 spec: inactive; CHO parental ctr: inactive

How did CC(=O)c1cnc2c(-c3ccccc3)c(C)nn2c1C do in these assays?
KCNQ2 block: inactive

Results for Cc1nc(C(=O)Nc2cccc(Cl)c2)nn1-c1cc(OC(C)C)c(Cl)cc1Cl ?
KCNQ2 block: inactive

How did O=C(N/C=C\c1ccccc1)NCc1ccc(Cl)cc1 do in these assays?
KCNQ2 enhance: inactive; KCNQ2 block: -7; KCNQ2 block conf: inactive; KCNQ1 spec: inactive; CHO parental ctr: inactive

Results for CCOc1nc(OCC)c2cnn(C)c2n1 ?
KCNQ2 block: inactive

How did COc1ccc(NC(=O)c2ccsc2NC(C)=O)cc1 do in these assays?
KCNQ2 block: inactive

What do the screens show for `O=C(Nc1ccccc1N1CCCC1)c1ccc(Cl)cc1Cl`?
KCNQ2 block: inactive

What do the screens show for `CC(=O)c1c(C)[nH]c(C(=O)Nc2ccc(C)cc2Br)c1C`?
KCNQ2 block: inactive

Results for COC(=O)c1c(NC(C)=O)sc2c1CCCC2 ?
KCNQ2 block: inactive

How did O=C(CCNS(=O)(=O)c1ccccc1F)N1CCN(S(=O)(=O)c2cccc(F)c2)CC1 do in these assays?
KCNQ2 block: inactive

What do the screens show for `COc1ccc(Nc2nc(N3CCCCC3)c3ccccc3n2)cc1`?
KCNQ2 block: inactive

What do the screens show for `Cc1ccc(C(C(=O)NCc2ccc(F)cc2)N(C(=O)c2csnn2)C2CC2)cc1` (stereo not given)?
KCNQ2 block: inactive

What do the screens show for `O=C(/C=C/c1ccc([N+](=O)[O-])cc1)c1cccnc1`?
KCNQ2 enhance: inactive; KCNQ2 block: -9.9; KCNQ2 block conf: inactive; KCNQ1 spec: inactive; CHO parental ctr: inactive

What do the screens show for `CSCCC(NC(=O)COc1ccccc1)C(=O)N1CCCC(C(F)(F)F)C1` (stereo not given)?
KCNQ2 enhance: inactive; KCNQ2 block: -7; KCNQ2 block conf: inactive; KCNQ1 spec: inactive; CHO parental ctr: inactive

Results for O=C(NN(CC(O)COc1ccccc1)CC(O)COc1ccccc1)c1ccccc1 (stereo not given) ?
KCNQ2 block: inactive
